Experimental data reported in article PMC4552634, “A New Set of Chemical Starting Points with Plasmodium falciparum Transmission-Blocking Potential for Antimalarial Drug Discovery” (PLoS ONE, 2015).
Hit rate of the full screen: of about 13,000 compounds, about 3,200 (25%) showed an effect of 50% or more. Some of the results follow.

These compounds were tested on P. falciparum stage V gametocytes. Settings: 48 h, 5 µM; inhibitor.
Design: BacTiter-Glo ATP luminescence viability of purified stage V gametocytes in 384-well plates, per cent inhibition versus DMSO
`O=C(NCC1CCC(C(=O)NCCc2ccc(Cl)c(Cl)c2)CC1)c1ccc(O)c(-c2ccc(Cl)c(Cl)c2)c1` (centres unmarked) [TCMDC-140893] was tested, and the “% Inhibition” value was 30.85%.
With `O=C(NCc1ccco1)c1ccc(CN2CCN(C(c3ccccc3)c3ccccc3)CC2)cc1` [TCMDC-140763] the “% Inhibition” value was -11.73%.
`O=C(Nc1ccc(CCN2CCC(c3nc(COCC(F)(F)F)c(-c4ccccc4)o3)CC2)cc1)c1ccc(F)cc1` [TCMDC-131904] was tested, and the “% Inhibition” value was -33.25%.
With `COc1cc2nc(N3CCC(CNC(=O)c4ccc(-c5cccc(C#N)c5)cc4)CC3)nc(N)c2cc1OC` [TCMDC-138730] the “% Inhibition” value was 76.59%.
`O=S(=O)(NCCN1CCCC1)c1ccc(-c2cccc(CNC3Cc4ccccc4C3)c2)cc1F` [TCMDC-132221] was tested, and the “% Inhibition” value was 86.87%.
In the case of `CCOc1cc(C(=O)Nc2cccnc2)ccc1-c1nc2cc(Cl)c(Cl)cc2[nH]1` [TCMDC-140059], the “% Inhibition” value is reported as 1.839%.
For `Cc1cnc(C(=O)Nc2cccc(-c3cccc(-c4nc5ccc(F)cc5[nH]4)c3)c2)cn1` [TCMDC-137027], the “% Inhibition” value was 68.21%.
With `CN1CCC(N2CCN(Cc3ccc(-c4ccc(-c5nc6ccc(F)cc6[nH]5)s4)cc3)CC2)CC1` [TCMDC-133859] the “% Inhibition” value was 93.67%.
In the case of `C/C(=C\C(=O)NC1CC1)c1ccccc1OCc1ccccc1` [TCMDC-137859], the “% Inhibition” value is reported as -0.1612%.
With `CN(C)C=Nc1ccc(OCCCCCCOc2ccc(N=CN(C)C)cc2)cc1` [TCMDC-137575] the “% Inhibition” value was -11.04%.
For `O=C(NC1CCC1)C1CCN(C(c2ccccc2)c2cc(F)cc(F)c2)CC1` (stereo not drawn) [TCMDC-135514], the “% Inhibition” value was -3.594%.
For `CCOc1c(CNCCCNc2cc(=O)c3ccccc3[nH]2)cc(I)cc1C(C)(C)C` [TCMDC-140132], the “% Inhibition” value was -43.73%.
For `CN1CCN(CC2(Nc3nccc(NCc4ccc(Cl)cc4Cl)n3)CCCCC2)CC1` [TCMDC-135114], the “% Inhibition” value was 73.23%.
For `Clc1ccc(-c2[nH]c3ccccc3c2CN2CCC(N3CCCCC3)CC2)cc1` [TCMDC-141631], the “% Inhibition” value was 17.32%.
`FC(F)(F)c1ccc2[nH]c(-c3ccc(-c4ccc(CNCc5cnn(-c6ccccc6)n5)cc4)cc3)nc2c1.O=C(O)C(F)(F)F` [TCMDC-132970] was tested, and the “% Inhibition” value was -15.1%.
In the case of `CC[C@H]1CN2CC[C@@H]1C[C@H]2[C@H](O)c1cc[n+]([O-])c2ccc(OC)cc12` [TCMDC-142004], the “% Inhibition” value is reported as 8.307%.
With `CN(C)CCCOC(=O)c1cc2cc(-c3ccccc3)ccc2n1S(=O)(=O)Cc1ccccc1` [TCMDC-139121] the “% Inhibition” value was 46.9%.
In the case of `N#Cc1ccc2c(c1)CCN(CCC1CCC(NC(=O)c3cc4cccc(Cl)c4[nH]3)CC1)CC2` (centres unmarked) [TCMDC-139685], the “% Inhibition” value is reported as -1.386%.
For `O=C(NCCN1CCC(NC(=O)c2ccc(-c3ccccn3)s2)CC1)c1ccc(Cl)c(Cl)c1` [TCMDC-141947], the “% Inhibition” value was -22.55%.
For `O=c1[nH]c(=O)n2c(nc3ccccc32)[nH]1` [TCMDC-131695], the “% Inhibition” value was 19.78%.
With `C[C@H](Cc1ccc(OCCNC[C@H](O)c2cccc(Cl)c2)cc1)NC[C@H](O)c1ccc(Cl)c(Cl)c1` [TCMDC-131547] the “% Inhibition” value was 69.99%.
With `CCCc1cc(C(C)=O)ccc1OCCCON1C(N)=NC(N)=NC1(C)C` [TCMDC-131336] the “% Inhibition” value was -2.455%.
With `Oc1ccc(CCNc2nc(NCCCOc3cccc(CN4CCCCC4)c3Cl)nc(N3CCNCC3)n2)cc1` [TCMDC-134045] the “% Inhibition” value was -20.8%.
In the case of `COc1ccc(-c2cnc(N)c(-c3ccc(C(N)=O)cc3)c2)cc1OC` [TCMDC-133349], the “% Inhibition” value is reported as 67.55%.
For `COc1ccc(-n2nc(C)c3c2NC(=O)CC3c2ccccc2OCc2ccccc2F)cc1` (centres unmarked) [TCMDC-124907], the “% Inhibition” value was 2.012%.
`O=C(c1ccc([N+](=O)[O-])o1)N1CCN(c2nc3c(F)cc(F)cc3s2)CC1` [TCMDC-125149] was tested, and the “% Inhibition” value was 102.2%.
In the case of `CC(=O)Nc1ccc(OCCCCN(Cc2ccccc2C(F)(F)F)c2ccc(C(F)(F)F)c(C#N)c2)c(Cl)c1` [TCMDC-133358], the “% Inhibition” value is reported as 47.4%.
With `Cc1cccc2[nH]c(-c3ccc(-c4ccc(CN5CCCC(N)C5)cc4)cc3)nc12` (centres unmarked) [TCMDC-133863] the “% Inhibition” value was 93.4%.
For `c1ccc(-c2cc3cccc(-c4nc5ccncc5[nH]4)c3o2)cc1` [TCMDC-140516], the “% Inhibition” value was 7.065%.
In the case of `COCCCNC(=O)c1ccc(O)c(-c2cc(Cl)cc(Cl)c2)c1` [TCMDC-140158], the “% Inhibition” value is reported as -17.86%.
For `Cc1cccc(-c2c(C)nc(N)nc2N)c1` [TCMDC-138072], the “% Inhibition” value was 4.683%.
With `Cc1cccc2nc(-c3cccc(-c4ccc(C(=O)NCc5ccccc5S(C)(=O)=O)cc4)c3)[nH]c12` [TCMDC-132505] the “% Inhibition” value was 5.091%.
For `CCn1ccc2c(N3CCCC3=O)cc(C(=O)N[C@@H](Cc3ccccc3)[C@H](O)CNC3CCCCC3)cc21` [TCMDC-135316], the “% Inhibition” value was 7.868%.
`CCOC(=O)c1ccc(N=C2SC(=Cc3cc(Br)ccc3O)C(=O)N2C)cc1` [TCMDC-125656] was tested, and the “% Inhibition” value was 2.309%.
For `CCC(N)(C#Cc1ccc(-c2c(C)[nH]c(C)c(Br)c2=O)cc1)CC` [TCMDC-134693], the “% Inhibition” value was 83.96%.
In the case of `O=C(Cn1c(SCc2cccc(F)c2F)cc(=O)c2ccccc21)N(CCc1cnc[nH]1)Cc1ccc(-c2ccc(C(F)(F)F)cc2)cc1` [TCMDC-141484], the “% Inhibition” value is reported as 44.33%.
With `c1ccc(CCNc2ncnc3c2[nH]c2ccccc23)cc1` [TCMDC-124578] the “% Inhibition” value was -4.873%.
In the case of `O=C(NCCCCN1CCC(c2ccc(OC(F)(F)F)cc2)CC1)c1ccc(NC(=O)c2ccc(Cl)cc2)cc1` [TCMDC-138327], the “% Inhibition” value is reported as 35.48%.
With `COCCNCc1cccc(-c2ccc3c(Nc4ccc(Oc5ccccc5)cc4)ccnc3c2)c1` [TCMDC-138478] the “% Inhibition” value was 82.82%.
`COc1nc(Nc2cccc(C)c2)nc(OC)n1` [TCMDC-124204] was tested, and the “% Inhibition” value was -12.01%.
With `CC(=O)Nc1ccc(CN2CCCN(c3cc(NC(=O)c4cccc(C)c4)ccn3)CC2)cc1` [TCMDC-134980] the “% Inhibition” value was 8.133%.
`CCNc1cc(C(=O)N[C@@H](Cc2ccccc2)[C@H](O)CNC2CCC(C)(C)CC2)cc(N2CCCCS2(=O)=O)c1` [TCMDC-135108] was tested, and the “% Inhibition” value was 43.04%.
For `COc1cc(NC(=O)c2sc(-c3ccc(Cl)cc3)cc2NC(=O)c2cccc(N(C)C)c2)ccc1OCCN1CCCC1` [TCMDC-135403], the “% Inhibition” value was 72.06%.
With `COc1cc(NC(=O)/C=C/c2ccccc2OC(F)(F)F)cc(OCCN2CCN(CCN3CCOCC3)CC2)c1` [TCMDC-140929] the “% Inhibition” value was -8.825%.
In the case of `Cc1cccc2nc(-c3cccc(-c4cccc(NC(=O)NC5CC5c5ccccc5)c4)c3)[nH]c12` (stereo not drawn) [TCMDC-133254], the “% Inhibition” value is reported as -21.78%.
For `Fc1ccc2[nH]c(-c3ccccc3)nc2c1CN1CCC(N2CCCC2)CC1` [TCMDC-136310], the “% Inhibition” value was 4.53%.
In the case of `COc1cc(OC)cc(C(=O)Nc2ccc(Nc3nc(C)cc(N(C)C)n3)cc2)c1` [TCMDC-124726], the “% Inhibition” value is reported as 23.32%.
